An excerpt weighted towards active compounds, which were near 2.3% of everything screened.
ZTA counter: counter-screen for EBNA-1 inhibitors: inhibitors of Epstein-Barr virus ZTA. ZTA-DNA binding, fluorescence polarization. hit rate 0.15% among 320,000. inhibition, % at 11 µM. P03206; in the data active = inhibition above about 33%
EBNA-1 inh: blocks EBNA-1 binding to DNA; inhibition, % at 14.8 µM; hit rate 0.34% among 300,000; AID 1950; EBNA-1 DNA binding, fluorescence polarization; in the data active = inhibition above about 28%
MsrA inh: inhibits bovine methionine sulfoxide reductase A; purified bovine MsrA, absorbance read-out; inhibition, % at 15.5 µM; hit rate 0.75% among 360,000; AID 651718; in the data active = inhibition above about 4.5%;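 note: 0% = vehicle wells with enzyme and 100% = reference inhibitor wells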
PP1 inh: blocks human PP1-alpha phosphatase, a PP5 counter-screen; P62136; purified PP1alpha, OMFP fluorescence; inhibition, % at 6.7 µM; hit rate 0.9% among 320,000; AID 2235;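 active = inhibition above the mean inhibition of all tested compounds plus 3 SD, computed separately for each screening campaign, cut at about 15% in these data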
Target sequence (P62136 whole entry, looked up): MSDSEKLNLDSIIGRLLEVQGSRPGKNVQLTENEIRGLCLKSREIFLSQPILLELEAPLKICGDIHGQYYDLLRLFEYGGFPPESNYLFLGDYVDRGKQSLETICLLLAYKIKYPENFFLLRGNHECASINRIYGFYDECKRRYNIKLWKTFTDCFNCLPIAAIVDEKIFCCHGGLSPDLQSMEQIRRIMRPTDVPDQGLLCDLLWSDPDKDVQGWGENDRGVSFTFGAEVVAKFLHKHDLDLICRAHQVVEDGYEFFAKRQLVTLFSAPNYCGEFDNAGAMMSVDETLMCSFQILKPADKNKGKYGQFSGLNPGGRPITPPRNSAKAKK
MsrA act: activators of bovine methionine sulfoxide reductase A | purified bovine MsrA, absorbance read-out | activation, % at 10.6 µM | hit rate 0.3% among 360,000 | AID 602163; in the data active = activation above about 7.5%;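 note: 0% = vehicle and 100% = reference activator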
PP5 inh: PP5 (human) phosphatase inhibition; P53041; purified PP5c, OMFP substrate fluorescence; inhibition, % at 6.7 µM; hit rate 0.18% among 320,000;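 active = inhibition above the campaign's mean inhibition across all tested compounds plus 3 SD, cut at about 9.5% in these data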;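 note: 0% = DMSO only and 100% = 100 µM cantharidin control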
MsrA act confirm: confirmation of bovine methionine sulfoxide reductase A activators | shares compounds with MsrA act | purified bovine MsrA, absorbance read-out | activation, % at 10.6 µM | hit rate 12% among 1,000 | AID 602270; in the data active = activation above about 4%;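 note: enzyme coupled to thioredoxin and thioredoxin reductase with NADPH; 0% = vehicle wells and 100% = reference activator wells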
* hit, by the source's call; / = not tested or not shown; + = active, no number.

SMILES	ZTA counter	EBNA-1 inh	MsrA inh	PP1 inh	MsrA act	PP5 inh	MsrA act confirm
C=C(C)C1Cc2c(C)nn(-c3cccc4ccccc34)c2C1 (configuration not stated)	6.2	14.9	-0.9	-3.5	8.0*	1.2	-2.0
CCc1ccc(NC(=O)CSc2nc3nc(C)cc(C)n3n2)cc1	-21.5	-14.4	1.4	-8.2	-10.4	2.0	/
O=C(N/N=C/c1cc2c(cc1[N+](=O)[O-])OCO2)c1ccc2c(c1)OCO2	10.2	15.3	0.9	3.0	1.6	3.0	/
CN(C)c1nc(NC(C)(C)C)nc(SCC(=O)Nc2ccccc2)n1	3.1	4.8	0.3	0.4	7.7*	2.5	-2.9
O=C1NC(Cc2ccccc2)c2nc3cc(F)ccc3c(=O)n2-c2ncccc21 (configuration not stated)	/	/	-0.2	/	-2.2	/	/
O=C(COc1ccccc1)Nc1ccc([N+](=O)[O-])cc1	-13.7	-17.5	2.0	-1.1	19.9*	1.7	1.7
Cc1sc(NC(=O)CN2CCCC2)nc1-c1ccc2c(c1)CCN2C(=O)c1ccc(F)cc1	-2.1	-11.2	-1.2	4.5	12.1*	3.3	-2.8
Cc1cc(=O)nc2c3ccccc3n(CC(=O)NCCCN3CCCC3=O)n12	-8.1	-11.2	-0.3	-0.7	-9.8	-1.1	/
COc1ccc(N(CC(=O)NCc2ccc(C)cc2)S(=O)(=O)c2c(C)nn(C)c2C)cc1	11.3	-8.0	-1.4	-2.4	9.7*	1.3	-1.6
COc1ccc(NC(=O)c2cc(S(=O)(=O)N3CCCCC3)c[nH]2)cc1Cl	-6.8	4.8	1.2	0.4	0.7	0.6	/
OC[C@@H]1CN(CCN2CCOCC2)C[C@H](n2cnc3c(NC4CCCC4)ncnc32)O1	/	/	-0.7	/	-10.1	/	/
O=C(CSc1nnc(Cc2ccccc2)o1)NCCN1C(=O)CSC1=O	1.0	-5.6	-0.8	1.4	19.4*	1.8	-1.5
CCCCCC#CCN1CCN(C23CC4CC(CC(C4)C2)C3)CC1	12.0	/	/	-2.0	8.8*	-0.4	2.7
CN(C)c1ccc2nc3ccc(=[N+](C)C)cc-3sc2c1	/	+	8.2*	-1.8	22.9*	5.1	7.9*
CCOc1cc(C)c(Cl)cc1S(=O)(=O)NCc1ccc2c(c1)OCO2	21.0	-8.2	1.1	-0.6	7.8*	-3.4	2.0
CC(=O)c1ccccc1NS(C)(=O)=O	-2.6	-6.2	0.4	-5.8	-0.8	1.2	/
Cc1ccccc1C(=O)N1CCC2CC1c1cc(-c3ccc(F)cc3)ccc12 (configuration not stated)	/	/	-1.8	/	4.7	/	/
CC(C)c1ccc(NC2CCCN(C(=O)C3=NN(C)C(=O)CC3)C2)cc1 (configuration not stated)	-15.3	-4.9	-1.3	-2.3	-3.8	-0.2	/
COc1cc2[nH]c3c(c2cc1OC)CCN1CCCC[C@@H]31	1.7	-10.3	0.2	0.4	-2.0	1.1	/
COc1cc(Cl)c(C)cc1NC(=O)COC(=O)c1cc[n+]([O-])cc1	-4.2	6.2	-0.1	-1.0	-3.4	0.0	/
COCCN(C)C(=O)CC1C(=O)NCCN1CC(c1ccccc1)c1ccccc1 (configuration not stated)	-0.8	-10.1	-0.2	1.0	10.6*	1.4	-2.6
COc1ccc(C(=O)N/C(=C\c2cn(S(=O)(=O)N(C)C)c3ccccc23)C(=O)NCCN2CCOCC2)cc1	2.0	3.3	4.6*	-2.1	18.3*	-0.9	-1.3
O=C1C=C(Nc2ccccc2O)c2ccccc2C1=O	-10.2	-0.2	1.9	2.0	9.3*	3.6	6.1*
O=c1cc(N2CCC3(CC2)OCCO3)[nH]c(=O)n1C1CCCCC1	16.0	1.2	-0.6	-0.5	9.6*	-1.2	-2.3
Cc1cn(-c2cc(NC(=O)c3ccc(C)c(NC(=O)c4cccc(-c5cn[nH]c(=O)c5)c4)c3)cc(C(F)(F)F)c2)cn1	15.1	9.5	/	8.0	-4.9	3.1	/
COc1cc(OC)c(OC)cc1/C=N/N(C)c1ccccc1	2.8	-1.6	3.4	0.8	-0.8	3.4	/
Cc1cc(OCC(=O)Nc2nnc(C3CC3)s2)ccc1C(C)C	7.3	/	-1.2	-0.6	10.9*	1.0	-2.1
COc1cccc(NC(=O)CN(C)C(=O)CCC(=O)c2cc(C)sc2C)c1	/	/	0.3	/	-8.7	/	/
Cc1ccccc1Nc1n[nH]c(=S)s1	/	/	0.4	/	11.3*	/	0.9
CC(=O)Oc1c(S(=O)(=O)c2ccccc2)c(C)nn1C(C)(C)C	-10.7	-3.2	-0.2	-1.8	10.2*	3.4	-2.4

Screening results: PubChem, The Scripps Research Institute Molecular Screening Center
